Holding throughout (experiment): DAPPL (digital affinity profiling via proximity ligation, sequencing); 10 mM Tris-HCl pH 7.5, 50 mM NaCl, 1 mM DTT, 4% glycerol, room temperature, 30 min; GST-TFs on glutathione beads, 16-mer random dsDNA library, 0.1% formaldehyde crosslink after washing; high values mean tight binding
One assay concerns the target T1, FLI1 (Homo sapiens, UniProt Q01543 1-452).
T1 sequence: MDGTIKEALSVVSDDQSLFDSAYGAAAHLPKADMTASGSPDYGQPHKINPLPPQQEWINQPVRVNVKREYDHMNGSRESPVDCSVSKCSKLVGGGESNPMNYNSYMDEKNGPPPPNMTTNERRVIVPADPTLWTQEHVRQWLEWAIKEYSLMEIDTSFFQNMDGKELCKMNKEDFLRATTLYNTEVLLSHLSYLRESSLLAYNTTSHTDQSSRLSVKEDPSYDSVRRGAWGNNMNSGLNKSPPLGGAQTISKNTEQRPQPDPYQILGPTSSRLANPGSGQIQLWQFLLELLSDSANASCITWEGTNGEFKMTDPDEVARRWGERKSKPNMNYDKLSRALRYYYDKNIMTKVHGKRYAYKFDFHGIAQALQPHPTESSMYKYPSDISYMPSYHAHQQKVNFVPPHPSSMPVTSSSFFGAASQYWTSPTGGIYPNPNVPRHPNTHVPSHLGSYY
To be noted: protein: recombinant; tags: N-terminal GST; dsDNA, one strand shown. The method, boiled down:
(§1)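 Binding signal is given per hexamer as its read frequency for a factor divided by its frequency in the tag-only sample. GST-fused human transcription factors were expressed in yeast, captured on glutathione beads, barcoded with DNA and pooled with that sample, then incubated with 200 nmole of a 16-mer random double-stranded DNA library in Tris/NaCl/DTT/glycerol buffer for 30 min at room temperature. The pools were then washed, crosslinked, proximity-ligated, amplified by PCR and sequenced on an Illumina NextSeq500.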

In the next assay the target is T2, ELK1 (Homo sapiens, UniProt P19419 1-428).
T2 sequence: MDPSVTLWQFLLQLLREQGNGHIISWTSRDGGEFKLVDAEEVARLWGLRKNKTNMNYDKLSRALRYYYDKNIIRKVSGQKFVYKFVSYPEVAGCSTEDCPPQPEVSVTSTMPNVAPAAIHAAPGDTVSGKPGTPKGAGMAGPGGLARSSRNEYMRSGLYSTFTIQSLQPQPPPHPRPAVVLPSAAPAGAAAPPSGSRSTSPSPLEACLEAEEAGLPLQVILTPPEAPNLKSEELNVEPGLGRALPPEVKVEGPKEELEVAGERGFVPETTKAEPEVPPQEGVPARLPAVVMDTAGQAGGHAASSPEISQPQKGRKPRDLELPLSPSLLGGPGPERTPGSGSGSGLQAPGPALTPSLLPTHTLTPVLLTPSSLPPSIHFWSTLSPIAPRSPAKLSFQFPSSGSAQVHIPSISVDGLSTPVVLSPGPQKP
To be noted: protein: recombinant; tags: N-terminal GST; dsDNA, one strand shown. The method, boiled down:
as §1

The target in the next assay is T3, GABPA (Homo sapiens, UniProt Q06546 1-454).
T3 sequence: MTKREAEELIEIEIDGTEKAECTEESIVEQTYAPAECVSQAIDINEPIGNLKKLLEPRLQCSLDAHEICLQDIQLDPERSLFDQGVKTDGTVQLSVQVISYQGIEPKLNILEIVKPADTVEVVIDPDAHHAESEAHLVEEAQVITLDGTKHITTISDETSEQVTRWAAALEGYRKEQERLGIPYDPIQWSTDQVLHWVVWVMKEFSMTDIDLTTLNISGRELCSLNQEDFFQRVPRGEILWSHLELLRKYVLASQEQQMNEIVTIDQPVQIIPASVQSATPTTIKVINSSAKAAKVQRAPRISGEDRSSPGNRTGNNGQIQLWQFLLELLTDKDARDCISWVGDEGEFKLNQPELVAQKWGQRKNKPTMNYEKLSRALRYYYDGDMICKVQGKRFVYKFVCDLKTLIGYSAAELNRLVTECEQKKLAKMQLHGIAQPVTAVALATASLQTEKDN
To be noted: protein: recombinant; tags: N-terminal GST; dsDNA, one strand shown. The method, boiled down:
as §1

The target in another assay is T4, ERG (Homo sapiens, UniProt P11308 1-479).
T4 sequence: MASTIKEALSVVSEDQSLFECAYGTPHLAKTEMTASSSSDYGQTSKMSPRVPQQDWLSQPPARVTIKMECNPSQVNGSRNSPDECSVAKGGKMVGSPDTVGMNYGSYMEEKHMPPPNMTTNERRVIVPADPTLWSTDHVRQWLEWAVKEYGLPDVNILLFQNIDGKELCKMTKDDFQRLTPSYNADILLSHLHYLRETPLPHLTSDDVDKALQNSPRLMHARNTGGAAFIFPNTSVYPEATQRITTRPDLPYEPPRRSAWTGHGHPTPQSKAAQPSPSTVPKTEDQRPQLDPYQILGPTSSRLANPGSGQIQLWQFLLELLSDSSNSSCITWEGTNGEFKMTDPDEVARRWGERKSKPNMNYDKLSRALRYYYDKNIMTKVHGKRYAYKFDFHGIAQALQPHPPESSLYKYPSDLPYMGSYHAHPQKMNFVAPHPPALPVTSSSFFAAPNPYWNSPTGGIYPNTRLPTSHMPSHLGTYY
To be noted: protein: recombinant; tags: N-terminal GST; dsDNA, one strand shown. The method, boiled down: as §1

Another assay addresses ELF1 (Homo sapiens, UniProt P32519 1-619). Particulars: protein: recombinant; tags: N-terminal GST; dsDNA, one strand shown. The method, boiled down: as §1
The target of a further assay is T5, EHF (Homo sapiens, UniProt Q9NZC4 1-300).
T5 sequence: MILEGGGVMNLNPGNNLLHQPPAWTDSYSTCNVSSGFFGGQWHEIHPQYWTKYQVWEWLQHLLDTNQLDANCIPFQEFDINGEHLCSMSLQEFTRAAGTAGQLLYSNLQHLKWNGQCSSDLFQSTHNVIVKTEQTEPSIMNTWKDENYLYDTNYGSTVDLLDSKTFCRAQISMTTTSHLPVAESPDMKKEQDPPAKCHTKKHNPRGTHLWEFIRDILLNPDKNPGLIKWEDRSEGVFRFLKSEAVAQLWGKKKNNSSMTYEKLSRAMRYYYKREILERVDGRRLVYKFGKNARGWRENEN
To be noted: protein: recombinant; tags: N-terminal GST; dsDNA, one strand shown. The method, boiled down:
as §1

The target in the next assay is SPI1 (Homo sapiens, UniProt P17947 1-270). Particulars: protein: recombinant; tags: N-terminal GST; dsDNA, one strand shown. The method, boiled down: as §1
For another assay, the target named is SPIB (Homo sapiens, UniProt Q01892 1-262). To be noted: protein: recombinant; tags: N-terminal GST; dsDNA, one strand shown. The method, boiled down:
as §1

Another assay deals with T6, ELK3 (Homo sapiens, UniProt P41970 1-407).
T6 sequence: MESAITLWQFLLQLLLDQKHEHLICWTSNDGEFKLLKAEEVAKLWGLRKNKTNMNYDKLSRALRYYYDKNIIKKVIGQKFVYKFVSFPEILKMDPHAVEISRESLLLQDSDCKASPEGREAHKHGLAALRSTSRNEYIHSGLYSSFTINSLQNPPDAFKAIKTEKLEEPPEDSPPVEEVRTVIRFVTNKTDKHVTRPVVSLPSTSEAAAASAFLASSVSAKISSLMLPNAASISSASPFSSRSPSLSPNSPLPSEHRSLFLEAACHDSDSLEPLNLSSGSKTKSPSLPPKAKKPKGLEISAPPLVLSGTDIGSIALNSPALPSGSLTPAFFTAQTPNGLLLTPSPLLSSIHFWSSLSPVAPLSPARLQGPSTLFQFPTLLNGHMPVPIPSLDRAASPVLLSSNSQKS
To be noted: protein: recombinant; tags: N-terminal GST; dsDNA, one strand shown. The method, boiled down:
as §1

The next assay concerns the target T7, FEV (Homo sapiens, UniProt Q99581 1-238).
T7 sequence: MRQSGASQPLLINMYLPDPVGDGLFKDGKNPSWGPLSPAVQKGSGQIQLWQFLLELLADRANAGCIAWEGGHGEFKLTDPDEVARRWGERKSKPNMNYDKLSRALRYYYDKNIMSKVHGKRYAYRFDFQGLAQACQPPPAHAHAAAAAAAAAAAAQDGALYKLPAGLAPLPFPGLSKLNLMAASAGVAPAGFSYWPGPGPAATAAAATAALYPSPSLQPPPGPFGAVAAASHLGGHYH
Particulars: protein: recombinant; tags: N-terminal GST; dsDNA, one strand shown. The method, boiled down:
as §1

A further assay concerns the target ETV5 (Homo sapiens, UniProt P41161 1-510). Particulars: protein: recombinant; tags: N-terminal GST; dsDNA, one strand shown. The method, boiled down:
as §1

Another assay has as its target HSF1 (Homo sapiens, UniProt Q00613 1-529). Particulars: protein: recombinant; tags: N-terminal GST; chain copies: 3; dsDNA, one strand shown. The method, boiled down:
as §1

The target of the next assay is T8, SPIC (Homo sapiens, UniProt Q8N5J4 1-248).
T8 sequence: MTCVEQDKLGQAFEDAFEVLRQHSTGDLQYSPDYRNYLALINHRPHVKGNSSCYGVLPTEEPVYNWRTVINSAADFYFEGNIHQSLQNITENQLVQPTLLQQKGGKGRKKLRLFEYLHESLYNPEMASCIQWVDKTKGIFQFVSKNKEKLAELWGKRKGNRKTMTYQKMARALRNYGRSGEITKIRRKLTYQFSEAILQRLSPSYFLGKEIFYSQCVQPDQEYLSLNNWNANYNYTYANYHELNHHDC
Particulars: protein: recombinant; tags: N-terminal GST; dsDNA, one strand shown. The method, boiled down: as §1

The next assay addresses ELF4 (Homo sapiens, UniProt Q99607 1-663). Particulars: protein: recombinant; tags: N-terminal GST; dsDNA, one strand shown. The method, boiled down: as §1
The target in a further assay is T9, ELK4 (Homo sapiens, UniProt P28324-2 1-405).
T9 sequence: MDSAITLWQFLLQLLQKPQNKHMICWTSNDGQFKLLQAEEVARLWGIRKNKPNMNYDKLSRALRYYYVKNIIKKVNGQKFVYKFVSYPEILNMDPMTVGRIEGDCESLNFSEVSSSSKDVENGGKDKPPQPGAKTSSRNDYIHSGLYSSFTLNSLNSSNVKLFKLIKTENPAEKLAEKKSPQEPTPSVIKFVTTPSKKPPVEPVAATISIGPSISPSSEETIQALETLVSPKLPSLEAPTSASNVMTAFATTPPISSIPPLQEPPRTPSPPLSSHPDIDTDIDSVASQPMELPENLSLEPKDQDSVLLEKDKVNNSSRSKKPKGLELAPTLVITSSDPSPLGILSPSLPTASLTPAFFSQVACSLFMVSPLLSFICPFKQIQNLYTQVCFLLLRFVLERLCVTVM
Particulars: protein: recombinant; tags: N-terminal GST; dsDNA, one strand shown. The method, boiled down:
as §1

A further assay concerns the target T10, ETV2 (Homo sapiens, UniProt O00321 1-342).
T10 sequence: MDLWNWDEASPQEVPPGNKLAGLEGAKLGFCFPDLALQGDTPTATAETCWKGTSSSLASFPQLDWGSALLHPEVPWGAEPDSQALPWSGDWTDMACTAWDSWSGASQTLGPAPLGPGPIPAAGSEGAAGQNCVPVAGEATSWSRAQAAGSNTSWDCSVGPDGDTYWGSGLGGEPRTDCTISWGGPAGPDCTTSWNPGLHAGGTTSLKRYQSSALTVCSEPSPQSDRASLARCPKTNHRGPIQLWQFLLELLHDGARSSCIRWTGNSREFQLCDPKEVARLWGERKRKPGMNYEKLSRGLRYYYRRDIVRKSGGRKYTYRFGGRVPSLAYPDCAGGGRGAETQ
To be noted: protein: recombinant; tags: N-terminal GST; dsDNA, one strand shown. The method, boiled down:
as §1

The target in another assay is T11, ELF3 (Homo sapiens, UniProt P78545 1-371).
T11 sequence: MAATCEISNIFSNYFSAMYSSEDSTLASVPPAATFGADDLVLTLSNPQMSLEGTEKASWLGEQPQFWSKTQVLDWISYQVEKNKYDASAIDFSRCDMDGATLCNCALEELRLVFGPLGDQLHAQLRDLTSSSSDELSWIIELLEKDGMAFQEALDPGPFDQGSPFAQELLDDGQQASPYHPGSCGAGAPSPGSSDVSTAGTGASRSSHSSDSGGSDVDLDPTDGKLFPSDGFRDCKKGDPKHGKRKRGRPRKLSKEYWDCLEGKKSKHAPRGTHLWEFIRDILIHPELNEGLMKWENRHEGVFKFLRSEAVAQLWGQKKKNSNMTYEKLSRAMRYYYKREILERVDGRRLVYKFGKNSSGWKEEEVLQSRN
Particulars: protein: recombinant; tags: N-terminal GST; dsDNA, one strand shown. The method, boiled down:
as §1

The next assay addresses CRX (Homo sapiens, UniProt O43186 1-299). To be noted: protein: recombinant; tags: N-terminal GST; dsDNA, one strand shown. The method, boiled down:
as §1

A further assay addresses ETV1 (Homo sapiens, UniProt P50549 1-477). Particulars: protein: recombinant; tags: N-terminal GST; dsDNA, one strand shown. The method, boiled down:
as §1

ELF4, sequence (Q99607 whole entry): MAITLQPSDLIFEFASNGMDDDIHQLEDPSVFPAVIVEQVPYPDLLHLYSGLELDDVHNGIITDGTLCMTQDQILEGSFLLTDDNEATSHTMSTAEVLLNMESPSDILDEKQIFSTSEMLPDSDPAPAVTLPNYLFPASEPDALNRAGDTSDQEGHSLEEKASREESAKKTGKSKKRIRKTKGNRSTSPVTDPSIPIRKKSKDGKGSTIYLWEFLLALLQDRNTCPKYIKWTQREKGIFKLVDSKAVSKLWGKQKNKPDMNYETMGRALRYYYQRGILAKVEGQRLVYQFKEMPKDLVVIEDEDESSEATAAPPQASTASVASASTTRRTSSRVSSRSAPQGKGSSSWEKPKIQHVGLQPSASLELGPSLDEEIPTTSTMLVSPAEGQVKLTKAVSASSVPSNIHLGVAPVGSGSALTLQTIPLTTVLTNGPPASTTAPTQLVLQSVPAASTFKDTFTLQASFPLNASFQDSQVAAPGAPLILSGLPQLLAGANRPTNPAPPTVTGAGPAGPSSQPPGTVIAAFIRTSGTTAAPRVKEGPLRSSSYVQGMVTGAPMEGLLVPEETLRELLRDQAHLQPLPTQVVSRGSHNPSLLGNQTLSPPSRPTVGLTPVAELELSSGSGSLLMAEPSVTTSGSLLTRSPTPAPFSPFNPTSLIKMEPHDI
HSF1, sequence (Q00613 whole entry): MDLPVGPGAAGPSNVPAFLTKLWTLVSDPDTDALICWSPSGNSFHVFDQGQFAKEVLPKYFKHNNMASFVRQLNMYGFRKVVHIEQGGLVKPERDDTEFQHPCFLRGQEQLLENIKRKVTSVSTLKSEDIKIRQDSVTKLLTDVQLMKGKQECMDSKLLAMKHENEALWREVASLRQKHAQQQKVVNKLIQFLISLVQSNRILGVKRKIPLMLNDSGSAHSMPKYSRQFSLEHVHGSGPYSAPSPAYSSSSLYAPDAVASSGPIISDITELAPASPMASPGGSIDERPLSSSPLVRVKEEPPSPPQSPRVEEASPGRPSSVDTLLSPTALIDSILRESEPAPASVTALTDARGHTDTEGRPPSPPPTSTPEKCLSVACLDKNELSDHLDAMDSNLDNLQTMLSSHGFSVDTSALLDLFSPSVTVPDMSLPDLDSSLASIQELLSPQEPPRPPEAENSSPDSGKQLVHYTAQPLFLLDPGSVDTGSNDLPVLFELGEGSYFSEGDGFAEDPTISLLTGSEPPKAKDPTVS
ELF1, sequence (P32519 whole entry): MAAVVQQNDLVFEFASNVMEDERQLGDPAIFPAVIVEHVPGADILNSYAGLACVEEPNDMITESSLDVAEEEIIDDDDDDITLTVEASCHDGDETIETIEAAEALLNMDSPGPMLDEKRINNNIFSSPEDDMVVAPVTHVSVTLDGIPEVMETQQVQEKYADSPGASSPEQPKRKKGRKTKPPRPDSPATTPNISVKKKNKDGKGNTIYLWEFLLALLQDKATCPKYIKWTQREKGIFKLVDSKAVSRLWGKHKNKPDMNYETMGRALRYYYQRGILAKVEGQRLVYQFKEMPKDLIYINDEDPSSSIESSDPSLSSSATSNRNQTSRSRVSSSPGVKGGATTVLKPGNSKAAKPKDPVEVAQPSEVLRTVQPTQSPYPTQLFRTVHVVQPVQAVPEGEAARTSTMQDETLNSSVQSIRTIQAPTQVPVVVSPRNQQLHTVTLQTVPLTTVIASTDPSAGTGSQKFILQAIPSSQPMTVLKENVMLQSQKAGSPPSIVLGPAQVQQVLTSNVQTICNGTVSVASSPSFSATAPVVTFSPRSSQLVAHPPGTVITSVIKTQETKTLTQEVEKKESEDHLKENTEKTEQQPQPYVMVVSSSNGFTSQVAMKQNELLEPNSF
ETV5, sequence (P41161 whole entry): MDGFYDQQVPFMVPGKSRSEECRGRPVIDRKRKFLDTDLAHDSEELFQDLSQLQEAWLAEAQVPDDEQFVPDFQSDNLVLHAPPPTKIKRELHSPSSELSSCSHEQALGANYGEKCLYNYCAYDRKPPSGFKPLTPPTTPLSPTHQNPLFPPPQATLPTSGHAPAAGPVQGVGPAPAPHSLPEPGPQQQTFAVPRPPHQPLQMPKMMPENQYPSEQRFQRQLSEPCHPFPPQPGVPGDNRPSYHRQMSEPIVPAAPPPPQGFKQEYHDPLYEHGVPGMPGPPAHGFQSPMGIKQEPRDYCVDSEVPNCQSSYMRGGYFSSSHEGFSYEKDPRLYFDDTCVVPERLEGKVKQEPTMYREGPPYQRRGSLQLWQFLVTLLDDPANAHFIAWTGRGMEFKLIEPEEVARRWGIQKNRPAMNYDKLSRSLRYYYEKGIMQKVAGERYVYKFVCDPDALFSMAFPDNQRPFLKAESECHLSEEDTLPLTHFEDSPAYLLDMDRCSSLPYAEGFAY
CRX, sequence (O43186 whole entry): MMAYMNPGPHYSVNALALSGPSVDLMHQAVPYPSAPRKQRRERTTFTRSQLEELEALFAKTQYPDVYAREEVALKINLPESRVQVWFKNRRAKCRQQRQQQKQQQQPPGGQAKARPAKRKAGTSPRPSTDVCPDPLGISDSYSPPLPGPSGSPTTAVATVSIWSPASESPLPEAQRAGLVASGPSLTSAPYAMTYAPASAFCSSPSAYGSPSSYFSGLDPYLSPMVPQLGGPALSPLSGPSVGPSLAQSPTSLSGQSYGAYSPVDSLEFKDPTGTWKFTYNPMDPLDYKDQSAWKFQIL
SPIB, sequence (Q01892 whole entry): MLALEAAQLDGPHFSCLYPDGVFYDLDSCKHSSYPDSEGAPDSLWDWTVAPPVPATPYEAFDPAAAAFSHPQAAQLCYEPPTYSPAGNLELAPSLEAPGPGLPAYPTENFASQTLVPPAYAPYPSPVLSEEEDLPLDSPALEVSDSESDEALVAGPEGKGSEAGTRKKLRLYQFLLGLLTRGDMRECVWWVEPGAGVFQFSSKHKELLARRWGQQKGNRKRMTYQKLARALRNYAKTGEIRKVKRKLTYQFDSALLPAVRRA
ETV1, sequence (P50549 whole entry): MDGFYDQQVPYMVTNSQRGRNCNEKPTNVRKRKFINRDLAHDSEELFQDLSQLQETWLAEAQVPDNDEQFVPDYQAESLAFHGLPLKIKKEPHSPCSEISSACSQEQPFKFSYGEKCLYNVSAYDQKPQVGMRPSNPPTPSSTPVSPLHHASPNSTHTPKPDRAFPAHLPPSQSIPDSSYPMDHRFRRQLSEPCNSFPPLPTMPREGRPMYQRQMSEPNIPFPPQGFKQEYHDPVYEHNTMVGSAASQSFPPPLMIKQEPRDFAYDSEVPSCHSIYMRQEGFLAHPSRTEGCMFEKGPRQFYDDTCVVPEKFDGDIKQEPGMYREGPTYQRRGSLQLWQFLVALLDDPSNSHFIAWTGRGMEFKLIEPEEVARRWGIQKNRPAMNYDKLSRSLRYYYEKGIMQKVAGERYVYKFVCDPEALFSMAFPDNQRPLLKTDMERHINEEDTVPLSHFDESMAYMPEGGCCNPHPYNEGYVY

In the case of TAAGCT, the binding signal in the assay with FLI1 was 1.21 fold enrichment (6-mer frequency, TF over GST control); with ELK1, 1.24 fold enrichment (6-mer frequency, TF over GST control); with GABPA it was 1.17 fold enrichment (6-mer frequency, TF over GST control); with ERG it was 1.18 fold enrichment (6-mer frequency, TF over GST control); with ELF1, 1.15 fold enrichment (6-mer frequency, TF over GST control); with EHF, 1.2 fold enrichment (6-mer frequency, TF over GST control). The binding signal with SPI1 is 1.1 fold enrichment (6-mer frequency, TF over GST control); with SPIB it was 1.18 fold enrichment (6-mer frequency, TF over GST control); with ELK3, 1.12 fold enrichment (6-mer frequency, TF over GST control); with FEV it was 1.08 fold enrichment (6-mer frequency, TF over GST control); in the assay with ETV5, 1.16 fold enrichment (6-mer frequency, TF over GST control); with HSF1, 1.91 fold enrichment (6-mer frequency, TF over GST control). For the same sequence, the binding signal is 1.24 fold enrichment (6-mer frequency, TF over GST control) in the assay with SPIC; 1.18 fold enrichment (6-mer frequency, TF over GST control) in the assay with ELF4; 1.21 fold enrichment (6-mer frequency, TF over GST control) in the assay with ELK4; 1.19 fold enrichment (6-mer frequency, TF over GST control) with ETV2; 1.32 fold enrichment (6-mer frequency, TF over GST control) in the assay with ELF3; 3.23 fold enrichment (6-mer frequency, TF over GST control) with CRX. In the assay with ETV1, the binding signal is 1.23 fold enrichment (6-mer frequency, TF over GST control).

For the origin of these results see article PMC7862700, “An all-to-all approach to the identification of sequence-specific readers for epigenetic DNA modifications on cytosine”.
